Assay outcomes (PubChem)
Compounds with a hit are over-represented: about 27% of the library has one in this group of screens.
CYP2C9 inh – blockers of cytochrome P450 2C9 activity – biochemical, luminescence, ADME assay, primary screen | P11712 | CYP2C9 Supersomes, luciferin-H conversion | inhibition, % at 5 µM | 96,000 compounds, 20% hits;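 active = blocking of liver enzyme CYP2C9 beyond about 50% at 5 µM, limit read from the data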
Target sequence (P11712 whole entry, looked up): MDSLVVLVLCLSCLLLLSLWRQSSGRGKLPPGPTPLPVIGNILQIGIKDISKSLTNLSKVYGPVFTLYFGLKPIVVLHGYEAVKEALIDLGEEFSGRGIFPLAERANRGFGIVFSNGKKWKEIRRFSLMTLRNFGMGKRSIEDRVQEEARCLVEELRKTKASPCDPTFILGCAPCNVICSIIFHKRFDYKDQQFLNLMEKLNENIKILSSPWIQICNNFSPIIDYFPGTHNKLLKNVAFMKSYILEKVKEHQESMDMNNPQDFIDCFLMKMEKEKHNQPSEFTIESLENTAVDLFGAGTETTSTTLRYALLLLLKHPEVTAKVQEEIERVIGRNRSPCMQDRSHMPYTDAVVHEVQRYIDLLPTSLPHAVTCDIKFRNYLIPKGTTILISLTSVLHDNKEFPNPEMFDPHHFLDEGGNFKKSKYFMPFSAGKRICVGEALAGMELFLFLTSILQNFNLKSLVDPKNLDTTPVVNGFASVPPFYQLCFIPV
sEH act – soluble epoxide hydrolase activators, primary screen, biochemical, human sEH; Bifunctional epoxide hydrolase 2 (Homo sapiens), P34913; purified human sEH enzymatic activity, activator screen; activation, % at 2 µM; 91,000 compounds, 0.04% hits; AID 717, 2007; in the data active = activation above about 37%
CYP2C9 act – human CYP2C9 activators, primary screen, biochemical, luminescence; Cytochrome P450 2C9 (Homo sapiens), P11712; recombinant CYP2C9, luciferin-H conversion; hits give high values; factor 1 = untreated enzyme, 0 = blocked; activation factor at 5 µM; 96,000 compounds, 1.4% hits;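 active = activation factor of 2 or more for CYP2C9 at a 5 µM dose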;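 also: 0 = sulfaphenazole-blocked wells and 1 = vehicle-only wells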
CYP2C19 inh – blockers of cytochrome P450 2C19 activity – biochemical, luminescence, ADME assay, primary screen; P33261; CYP2C19 Supersomes, luciferin-H EGE luminescence, 30 min; 96,000 compounds, 21% hits; inhibition, % at 5 µM;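 active = CYP2C19 inhibition above a set limit at 5 µM in the primary screen, cut at about 50% in these data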;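 also: plate controls were negative control wells for no effect and 2.5 mM tranylcypromine positive control for full effect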
sEH inh – soluble epoxide hydrolase inhibitors, primary screen, biochemical, human sEH | Bifunctional epoxide hydrolase 2 (Homo sapiens), P34913 | recombinant human sEH enzymatic activity assay | inhibition, % at 2 µM | 91,000 compounds, 0.34% hits; in the data active = inhibition above about 80%
CYP2C19 activ – human CYP2C19 activators, primary screen, biochemical, luminescence | Cytochrome P450 2C19 (Homo sapiens), P33261 | recombinant CYP2C19, luciferin-H EGE luminescence; hits give high values; 0 = fully inhibited enzyme, 1 = untreated enzyme | activation factor at 5 µM | 96,000 tested, under 10 active;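 active = activation factor of at least 2 at 5 µM in the primary screen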;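 also: 0 = wells with 2.5 mM tranylcypromine and 1 = vehicle-only wells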
* marks the source's active call; other numbers are inactive results; nt = no result shown.

SMILES	CYP2C9 inh	sEH act	CYP2C9 act	CYP2C19 inh	sEH inh	CYP2C19 activ
CN(CC(=O)NCCN1CCN(Cc2ccccc2)CC1)S(=O)(=O)c1cccc2nsnc12	-5	4	1.1	-6	-4	1.1
CC1(C)CC2CC(C)(CN2CC(=O)C(C#N)c2ccccc2)C1 (centres undefined)	2	1	1	80*	2	0.2
Cc1csc(NC(=O)C(CC(C)C)NS(=O)(=O)c2ccc3c(c2)oc(=O)n3C)n1 (centres undefined)	55*	nt	0.4	36	nt	0.6
Cc1ccc(C)c(N(C(=O)CCC(=O)Nc2cc(C)on2)C(C(=O)NC2CCCC2)c2ccco2)c1 (centres undefined)	20	20	0.8	54*	-18	0.5
O=C1OC(Nc2ccc(Br)cc2F)c2ccccc21 (centres undefined)	-8	-5	1.1	-6	3	1.1
Cc1oc(-c2ccccc2Cl)nc1CSCC(=O)O	7	-9	0.9	-1	8	1
Cc1csc(SCc2nnc(-c3ccccc3Br)o2)n1	42	nt	0.6	60*	nt	0.4
O=C(C1CCN(S(=O)(=O)c2ccc3ccccc3c2)CC1)N1CCN(c2ncccn2)CC1	-71	7	1.7	71*	-7	0.3
O=C(C1CCCN1S(=O)(=O)c1cccc2cccnc12)N1CCc2ccccc21 (centres undefined)	62*	10	0.4	70*	-12	0.3
O=[N+]([O-])c1cc(Br)c(O)c(/C=N/Nc2nnnn2-c2cccc3ccccc23)c1	100*	6	0	91*	-7	0.1
COCCNC(=O)c1onc(CSc2cc(C)ccc2C)c1C(=O)O	30	0	0.7	8	2	0.9
COc1cccc(COc2ccc3c(C)c(Cc4ccccc4)c(=O)oc3c2)c1	nt	-11	nt	nt	10	nt
CSc1cccc(NC(=O)c2ccco2)c1	-16	-1	1.2	58*	1	0.4
CC1CCN(c2ccccc2NC(=S)NC(=O)c2ccco2)CC1	nt	-5	nt	nt	7	nt
CN1C(=O)C(CC(=O)N2CCN(C(c3ccccc3)c3ccccc3)CC2)N(C)C1=O (centres undefined)	2	-10	1	0	14	1
CCCNC(=S)N1CCC(c2nc3cc(C)c(C)cc3[nH]2)CC1	16	23	0.8	23	-18	0.8
COc1cc(CNc2ccc(N3CCOCC3)c(C(=O)O)c2)ccc1OCC(N)=O	-11	nt	1.1	-13	nt	1.1
Cc1ccc(N2CN=C(c3ccccc3)NC2=S)cc1	76*	-4	0.2	99*	6	0
CCN(CC)CCCN(C(C)=O)c1nc(-c2cc(OC)ccc2OC)cs1	6	6	0.9	34	-9	0.7
CCN(CC)S(=O)(=O)c1cccc(-c2nnc(SCC(=O)NCCC3=CCCCC3)n2N)c1	38	nt	0.6	18	nt	0.8
Cc1cc(C)c(Cn2c(=O)n(CCCC(=O)NCc3ccco3)c(=O)c3sccc32)c(C)c1	61*	-9	0.4	27	7	0.7
CC1=CC(C)(C)N(C(=O)c2ccccc2)c2ccccc21	14	-18	0.9	28	17	0.7
O=C(NCc1cn(-c2ccccc2)nc1-c1ccccc1)c1cc([N+](=O)[O-])cc([N+](=O)[O-])c1	67*	-9	0.3	31	14	0.7
CCOC(=O)c1[nH]c2ccccc2c1NC(=O)c1ccc(Br)o1	nt	-4	nt	nt	8	nt
CCCCN(CC)C(=O)Cn1ncc2c1-c1cc(C)ccc1OC2	70*	11	0.3	77*	-13	0.2
SMILES	CYP2C9 inh	sEH act	CYP2C9 act	CYP2C19 inh	sEH inh	CYP2C19 activ
CCOC(=O)C1CCCN(c2nc3ccccc3nc2C(C#N)C(=O)OCCOC)C1 (centres undefined)	35	nt	0.6	22	nt	0.8
O=C1c2ccccc2-c2nc3ccccc3n21	nt	8	nt	nt	-2	nt
CCOC(=O)c1ccc2ncc(C(=O)OCC)c(NCCN(C)C)c2c1	nt	4	nt	nt	-5	nt
Cc1sc2nc(SCc3nnc(-c4cccs4)o3)n(C3CCCC3)c(=O)c2c1C	83*	2	0.2	26	-1	0.7
Cc1nn(-c2ccccc2)c2sc(C(=O)NC3CC3)cc12	51*	15	0.5	-3	-15	1
NC(=O)c1ccc(N2CCCCC2)c(N2C(=O)C3CC=CCC3C2=O)c1 (centres undefined)	31	7	0.7	50*	-7	0.5
